Screening data from PubChem BioAssay.
SRC3 TRFRET art = counter-screen for PPARgamma SRC-3 recruitment agonists: TR-FRET artefact | actives 0.39% (n = 99,000) | PPARgamma/SRC-3 format; active compounds read high | AID 1048 | TR-FRET ratio at 8 µM
SRC2 TRFRET art = flags TR-FRET format artefacts in PPARgamma SRC-2 recruitment agonist screen | TR-FRET artefact counter-screen; active compounds read high | TR-FRET ratio at 8 µM | actives 0.4% (n = 200,000) | AID 1049
SRC1 TRFRET art = TR-FRET artefact, counter-screen to PPARgamma/SRC-1 agonist assay; actives 0.34% (n = 99,000); TR-FRET ratio at 8 µM; AID 1051; TR-FRET detection artefact counter-screen, emission ratio; active compounds read high; in the data active = TR-FRET ratio above about 2300
PPARg SRC-1 ag = PPARgamma-driven SRC-1 recruitment agonism; P37231; PPARgamma-SRC-1 coactivator recruitment biochemical assay; activation, % at 8 µM; actives 0.41% (n = 200,000); AID 631; in the data active = activation above about 19%;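 also: 0% = DMSO and 100% = reference agonist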
Target sequence (P37231 whole entry, looked up): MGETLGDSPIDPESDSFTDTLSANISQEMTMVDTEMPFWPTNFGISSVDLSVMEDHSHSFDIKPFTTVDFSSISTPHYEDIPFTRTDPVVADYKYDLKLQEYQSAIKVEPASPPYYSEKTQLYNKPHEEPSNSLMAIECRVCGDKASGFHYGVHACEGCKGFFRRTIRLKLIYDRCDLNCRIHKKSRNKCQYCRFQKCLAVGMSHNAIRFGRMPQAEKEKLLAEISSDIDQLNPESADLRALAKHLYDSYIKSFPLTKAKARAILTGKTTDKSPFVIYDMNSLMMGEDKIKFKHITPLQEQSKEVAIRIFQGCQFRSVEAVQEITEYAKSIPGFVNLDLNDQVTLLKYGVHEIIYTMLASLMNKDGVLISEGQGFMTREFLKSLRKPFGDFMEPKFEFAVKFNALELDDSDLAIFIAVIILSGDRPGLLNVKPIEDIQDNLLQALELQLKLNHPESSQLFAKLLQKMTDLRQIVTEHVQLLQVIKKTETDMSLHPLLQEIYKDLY
PPARg SRC2 recr = agonists of SRC-2 recruitment by human PPARgamma | P37231 | PPARgamma LBD-SRC-2 recruitment, biochemical | activation, % at 8 µM | actives 0.34% (n = 200,000) | AID 1032; in the data active = activation above about 22%;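 also: 0% = vehicle and 100% = reference agonist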
PPARg SRC3 recr = PPARgamma-driven SRC-3 recruitment agonism; activation, % at 8 µM; actives 0.26% (n = 200,000); P37231; AID 731; biochemical PPARgamma/SRC-3 coactivator recruitment assay; in the data active = activation above about 23%;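 also: 0% = DMSO and 100% = reference agonist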
PPARg SRC2 ag = confirmation of agonists of SRC-2 recruitment by human PPARgamma; biochemical SRC-2 recruitment by PPARgamma; activation, % at 8 µM; actives 52% (n = 790); shares compounds with PPARg SRC3 recr; in the data active = activation above about 22%;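 also: 0% = vehicle alone and 100% = reference agonist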
PPARg SRC1 ag = confirmation of agonists of SRC-1 recruitment by human PPARgamma. shares compounds with PPARg SRC3 recr. PPARgamma–SRC-1 coactivator recruitment biochemical assay. activation, % at 8 µM. actives 43% (n = 790). AID 1300; in the data active = activation above about 20%;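 also: 0% = vehicle wells and 100% = reference agonist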
PPARg SRC3 conf = confirmation of agonists of SRC-3 recruitment by human PPARgamma; activation, % at 8 µM; biochemical PPARgamma-SRC-3 coactivator recruitment, agonist mode; shares compounds with PPARg SRC3 recr; actives 29% (n = 790); in the data active = activation above about 24%;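 also: 0% = vehicle wells and 100% = reference agonist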
The depositor's hits bear a star; . = not tested or not shown. Most compounds without a hit are left out; they make up all but 0.9% or so of the library. Rule as the data show it, unless noted: active = TR-FRET ratio above about 2000; inactive = the rest.

SMILES	SRC3 TRFRET art	SRC2 TRFRET art	SRC1 TRFRET art	PPARg SRC-1 ag	PPARg SRC2 recr	PPARg SRC3 recr	PPARg SRC2 ag	PPARg SRC1 ag	PPARg SRC3 conf
O=C(CCn1c(=S)oc2ccccc21)Nc1ccc(F)cc1	1616	1550	1871	7.3	-0.1	1.5	.	.	.
O=c1c2oc3ccccc3c2ncn1Cc1ccccc1F	.	1439	.	-0.9	6.4	1.4	.	.	.
Cn1c(=O)cc(SCC(=O)NCCCN2CCN(c3ccccc3F)CC2)c2ccccc21	.	4083*	.	90.0*	92.2*	124.5*	51.5*	33.8*	35.7*
Nc1ccc2c(c1)C(=O)C(=O)c1ccccc1-2	.	1964	.	22.4*	32.1*	28.7*	20.2	22.8*	11.6
COc1ccc(Cc2nnc(NS(=O)(=O)c3ccc(Cl)cc3)s2)cc1OC	1490	1453	1681	-9.5	2.5	-3.4	.	.	.
CC[n+]1c(/C=C/c2ccc(N(C)C)cc2)ccc2ccccc21	2785*	2167*	3540*	61.3*	64.0*	47.1*	52.5*	38.6*	30.1*
Cn1c(=O)cc(SCC(=O)NCCN2CCN(c3ccccc3F)CC2)c2cc(Cl)ccc21	.	3707*	.	81.5*	107.5*	91.7*	59.3*	39.2*	41.7*
COc1ccc(Nc2nc(-c3ccccc3)c(C(=O)Nc3cccnc3)s2)cc1	2178*	1853	2466*	16.7	16.4	18.8	.	.	.
CC(C)c1ccc(NC(=O)N2CCc3ccccc3C2)cc1	1306	1534	1642	-2.9	2.2	-2.4	.	.	.
O=C(CSc1c2c(nc3ccccc13)CCCC2)NCc1ccco1	1591	1765	2158	21.2*	13.4	12.4	5.8	3.5	3.6
COc1ccc2cc3[n+](cc2c1OC)CCc1cc2c(cc1-3)OCO2	1328	1423	1819	12.9	24.7*	-1.8	7.2	7.0	4.8
CSc1nc(N)nc(SCC(=O)C23CC4CC(CC(C4)C2)C3)c1C#N	.	1593	.	2.0	4.5	13.4	.	.	.
COc1ccccc1NS(=O)(=O)c1cccc(NC(=O)c2sc3ccccc3c2Cl)c1	2458*	2161*	2434*	22.5*	16.7	8.5	12.9	10.1	4.1
Cn1c(=O)cc(SCC(=O)NCCCN2CCOCC2)c2ccccc21	.	2011*	.	30.1*	27.8*	46.0*	12.8	8.3	8.7
O=C(c1ccco1)N1N=C(c2ccc(Br)cc2)CC1(O)C(F)(F)F (stereo not drawn)	1800	2022*	2287	23.2*	15.1	12.6	15.2	14.3	13.0
CCOc1ccc(CNc2ccc(N3CCCC3)cc2)cc1	.	1770	.	11.5	29.4*	22.4	11.4	5.4	5.6
O=C(CCCCCn1c(=S)[nH]c2ccc(N3CCOCC3)cc2c1=O)NCCc1ccccc1	1541	1485	1893	-2.6	-0.3	3.5	.	.	.
CCOC(=O)C1C(=O)C=C(c2ccc([N+](=O)[O-])cc2)CC1c1ccccc1 (stereo not drawn)	.	1385	.	1.6	1.2	3.2	.	.	.
CC1CN(C(=O)c2ccccc2)OC(c2ccc3c(c2)OCO3)O1 (stereo not drawn)	.	1775	.	9.5	7.0	6.2	.	.	.
Cc1cc(C)cc(-n2c3nc4ccccc4nc3c3c(=O)n(Cc4ccco4)cnc32)c1	.	1412	.	0.9	7.1	8.5	.	.	.
O=c1c2sccc2nc(SCc2cc(=O)n3cc(Br)ccc3n2)n1Cc1ccccn1	2195*	2046*	2338*	23.0*	23.1*	14.2	11.0	6.8	9.0
O=C(CSc1ccc(-c2nc3ccccc3[nH]2)cn1)Nc1ccc(S(=O)(=O)N2CCCC2)cc1	2021	1868	1936	-0.7	5.5	1.2	.	.	.
CCOC(=O)c1c(NC(=S)Nc2ccc(Cl)cc2)sc(C)c1C	.	1461	.	1.9	4.1	1.6	.	.	.
COc1cccc(C2/C(=C(\O)c3ccc(OC)c(OC)c3)C(=O)C(=O)N2c2cc(C)on2)c1 (stereo not drawn)	.	1910	.	16.7	29.2*	27.9*	24.2*	17.5	14.8
CCCC(=Nc1ccc(N)cc1)C1=C(O)C(C(=O)OC)C(C)(C)CC1=O (stereo not drawn)	.	1541	.	9.1	18.9	27.2*	3.5	0.8	2.3
SMILES	SRC3 TRFRET art	SRC2 TRFRET art	SRC1 TRFRET art	PPARg SRC-1 ag	PPARg SRC2 recr	PPARg SRC3 recr	PPARg SRC2 ag	PPARg SRC1 ag	PPARg SRC3 conf
CC(C)CSC1=NSC2=NC(=O)/C(=C\c3coc4ccccc4c3=O)C(=N)N12	1817	1797	1912	6.7	4.6	11.5	.	.	.
O=C(NNC(=O)c1cc(OCC(F)(F)F)ccc1OCC(F)(F)F)c1ccc(Cl)c(Cl)c1	.	1462	.	-6.7	-8.9	7.9	.	.	.
N#Cc1c(SCC(=O)O)nc(-c2ccccc2)c2c1CCCC2	.	1727	.	17.4	10.9	30.2*	13.6	11.3	9.1
CN1CCN(C(=O)CSc2cc(=O)n(C)c3ccccc23)CC1	2760*	2614*	2594*	34.5*	38.3*	20.1	29.0*	17.4	19.0
O=C(O)c1cccc(N2C(=O)c3cccc(Oc4ccc(Cl)cc4)c3C2=O)c1	1472	1643	1622	0.2	2.9	-0.4	.	.	.
Cc1ccc(-c2cc(-c3n[nH]c(=S)o3)c3ccccc3n2)cc1	1989	1695	2257	10.5	4.5	9.8	.	.	.
Cc1ccc2nc(SCC(=O)N3c4ccccc4CC3C)c(C)cc2c1 (stereo not drawn)	.	1722	.	-8.0	6.7	12.8	.	.	.
Brc1ccc(-c2nn3c(-c4ccco4)nnc3s2)o1	.	3538*	.	75.3*	98.8*	115.3*	75.8*	52.3*	52.7*
CC(=O)N1N=C(c2ccc(C)o2)CC1c1ccc(Br)cc1 (stereo not drawn)	.	1541	.	3.1	4.7	8.4	.	.	.
O=C(NCc1ccc(F)cc1)C1CCN(S(=O)(=O)N2CCOCC2)CC1	1591	1795	2120	10.0	2.4	1.2	.	.	.
COc1cc(Cl)c(C)cc1NC(=O)CCCN1C(=O)CCC1=O	.	1659	.	6.8	4.4	7.1	.	.	.
O=C(O)c1cccc(CSc2nc(-c3ccccc3)cc(C(F)(F)F)n2)c1	1564	1411	1791	-1.0	-1.1	0.1	.	.	.
CC(=O)Nc1ccc(NC(=O)CC2Nc3cccc4cccc(c34)NC2=O)cc1 (stereo not drawn)	.	1572	.	6.0	10.5	25.8*	9.6	12.4	7.0
CCN(CC)S(=O)(=O)c1ccc2oc(C(=O)Nc3ccc(OC)cc3OC)c(C)c2c1	.	1691	.	18.9*	12.6	-10.1	-0.1	3.0	1.7
CN1/C(=C\C(=O)COC(=O)CNC(=O)c2ccccc2F)C(C)(C)c2ccccc21	1456	1664	1741	-1.3	-3.9	1.1	.	.	.
O=C(O)C1=C[C@H](c2csc3ccccc23)C[C@H](OCc2ccc(CO)cc2)O1	1734	1599	1867	23.8*	14.5	8.7	2.7	-2.5	0.5
Cc1ccc(OCC(=O)N(Cc2ccc(N(C)C)cc2)C2CCS(=O)(=O)C2)cc1 (stereo not drawn)	.	1604	.	21.0*	10.2	14.9	-1.2	2.5	0.5
